# Source: PubChem BioAssay AID1159580 (chemical genetic matrix, 2015)
# Screen size: about 5,500 compounds; about 2,000 (36%) were called active. Roughly 18% stayed inconclusive and do not appear here. The list shows a part of the results. Unmarked numbers belong to inactive results. Rule as the data show it: active = normalized growth mostly below about 0.91 (no sharp cut-off); inconclusive = no clear call, values can overlap the other calls; inactive = mostly above about 0.92.
# Assay: chemical genetic growth profiling, strain panel (AID 1159580);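 also: tested at 20 µM; growth read once vehicle control cultures reached saturation at 30 °C; 1 = growth at the plate median or of vehicle wells; lower values mean less growth of the strain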
# Details: S. cerevisiae deletion strains, growth OD
# [1] = locus YAR019C, strain CDC15, active compounds read low
# [2] = locus YBL105C, strain PKC1, active compounds read low
# [3] = locus YBR135W, strain CKS1, active compounds read low
# [4] = locus YBR136W, strain MEC1, active compounds read low
# [5] = locus YBR160W, strain CDC28, active compounds read low
# [6] = locus YDL017W, strain CDC7, active compounds read low
# [7] = locus YDL028C, strain MPS1, active compounds read low
# [8] = locus YDL101C, strain DUN1, active compounds read low
# [9] = locus YDL108W, strain KIN28, active compounds read low
# [10] = locus YDL132W, strain cdc53, active compounds read low
# [11] = locus YDL214C, strain PRR2, active compounds read low
# [12] = locus YDR052C, strain DBF4, active compounds read low
# [13] = locus YDR054C, strain cdc34, active compounds read low
# [14] = locus YDR226W, strain ADK1, active compounds read low
# [15] = locus YDR477W, strain SNF1, active compounds read low
# [16] = locus YER123W, strain YCK3, active compounds read low
# [17] = locus YER133W, strain GLC7, active compounds read low
# [18] = locus YFL009W, strain cdc4, active compounds read low
# [19] = locus YFL029C, strain CAK1, active compounds read low
# [20] = locus YFR003C, strain YPI1, active compounds read low
# [21] = locus YFR019W, strain FAB1, active compounds read low
# [22] = locus YFR028C, strain CDC14, active compounds read low
# [23] = locus YGR040W, strain KSS1, active compounds read low
# [24] = locus YGR052W, strain FMP48, active compounds read low
# [25] = locus YGR092W, strain DBF2, active compounds read low
# [26] = locus YHR030C, strain SLT2, active compounds read low
# [27] = locus YHR079C, strain IRE1, active compounds read low
# [28] = locus YHR082C, strain KSP1, active compounds read low
# [29] = locus YHR205W, strain SCH9, active compounds read low
# [30] = locus YIL147C, strain SLN1, active compounds read low
# [31] = locus YJL095W, strain BCK1, active compounds read low
# [32] = locus YJL128C, strain PBS2, active compounds read low
# [33] = locus YJL157C, strain FAR1, active compounds read low
# [34] = locus YJR016C, strain ILV3, active compounds read low
# [35] = locus YJR066W, strain TOR1 (second series), active compounds read low
# [36] = locus YJR066W, strain TOR1, active compounds read low
# [37] = locus YKL048C, strain ELM1, active compounds read low
# [38] = locus YKL067W, strain YNK1, active compounds read low
# [39] = locus YKL101W, strain HSL1, active compounds read low
# [40] = locus YKL193C, strain SDS22, active compounds read low
# [41] = locus YKL203C, strain TOR2, active compounds read low
# [42] = locus YLR113W, strain HOG1, active compounds read low
# [43] = locus YLR133W, strain CKI1, active compounds read low
# [44] = locus YLR403W, strain SFP1, active compounds read low
# [45] = locus YML070W, strain DAK1, active compounds read low
# [46] = locus YMR001C, strain CDC5, active compounds read low
# [47] = locus YMR205C, strain PFK2 (second series), active compounds read low
# [48] = locus YMR277W, strain FCP1, active compounds read low
# [49] = locus YNL006W, strain LST8, active compounds read low
# [50] = locus YNL020C, strain ARK1, active compounds read low
# [51] = locus YNL161W, strain CBK1, active compounds read low
# [52] = locus YNL183C, strain NPR1, active compounds read low
# [53] = locus YNL207W, strain RIO2, active compounds read low
# [54] = locus YNL222W, strain SSU72, active compounds read low
# [55] = locus YNL307C, strain MCK1 (second series), active compounds read low
# [56] = locus YOL078W, strain AVO1, active compounds read low
# [57] = locus YOL136C, strain PFK27, active compounds read low
# [58] = locus YOR061W, strain CKA2, active compounds read low
# [59] = locus YOR119C, strain RIO1, active compounds read low
# [60] = locus YOR231W, strain MKK1, active compounds read low
# [61] = locus YOR329C, strain SCD5, active compounds read low
# [62] = locus YPL031C, strain PHO85, active compounds read low
# [63] = locus YPL153C, strain RAD53, active compounds read low
# [64] = locus YPL204W, strain HRR25, active compounds read low
# [65] = locus YPL209C, strain IPL1, active compounds read low
# [66] = locus YPL256C, strain CLN2, active compounds read low
# [67] = locus YPR025C, strain CCL1, active compounds read low
# [68] = locus YPR106W, strain ISR1, active compounds read low
# [69] = locus YPR111W, strain DBF20, active compounds read low
# [70] = strain NNK1, active compounds read low
# [71] = strain TSCII, active compounds read low
smiles,measurement,setting,value
Cc1cc(Br)ccc1-n1c(Sc2c([N+](=O)[O-])cc(C(F)(F)F)cc2[N+](=O)[O-])nc2ccccc2c1=O,normalized growth,[1],0.99
same,normalized growth,[2],0.985
same,normalized growth,[3],0.984
same,normalized growth,[4],0.978
same,normalized growth,[5],0.988
same,normalized growth,[6],0.989
same,normalized growth,[7],0.983
same,normalized growth,[8],0.988
same,normalized growth,[9],0.984
same,normalized growth,[10],0.994
same,normalized growth,[11],0.892
same,normalized growth,[12],0.989
same,normalized growth,[13],0.985
same,normalized growth,[14],0.981
same,normalized growth,[15],0.933
same,normalized growth,[16],0.901
same,normalized growth,[17],0.933
same,normalized growth,[18],0.986
same,normalized growth,[19],0.986
same,normalized growth,[20],0.986
same,normalized growth,[21],0.952
same,normalized growth,[22],0.994
same,normalized growth,[23],0.938
same,normalized growth,[24],0.945
same,normalized growth,[25],0.968
same,normalized growth,[26],0.972
same,normalized growth,[27],0.922
same,normalized growth,[28],0.997
same,normalized growth,[29],0.879
same,normalized growth,[30],0.984
same,normalized growth,[31],0.88
same,normalized growth,[32],0.915
same,normalized growth,[33],0.927
same,normalized growth,[34],0.987
same,normalized growth,[35],0.885
same,normalized growth,[36],1.06
same,normalized growth,[37],0.946
same,normalized growth,[38],0.943
same,normalized growth,[39],0.93
same,normalized growth,[40],0.982
same,normalized growth,[41],1
same,normalized growth,[42],0.841 (active)
same,normalized growth,[43],0.95
same,normalized growth,[44],0.961
same,normalized growth,[45],0.923
same,normalized growth,[46],0.981
same,normalized growth,[47],0.939
same,normalized growth,[48],0.982
same,normalized growth,[49],0.981
same,normalized growth,[50],0.943
same,normalized growth,[51],0.982
same,normalized growth,[52],1.02
same,normalized growth,[53],0.999
same,normalized growth,[54],0.983
same,normalized growth,[55],0.932
same,normalized growth,[56],0.984
same,normalized growth,[57],0.926
same,normalized growth,[58],0.937
same,normalized growth,[59],0.998
same,normalized growth,[60],0.955
same,normalized growth,[61],0.988
same,normalized growth,[62],0.923
same,normalized growth,[63],0.917
same,normalized growth,[64],0.928
same,normalized growth,[65],0.99
same,normalized growth,[66],0.943
same,normalized growth,[67],0.983
same,normalized growth,[68],0.968
same,normalized growth,[69],0.972
same,normalized growth,[70],0.968
same,normalized growth,[71],0.993
CC(=O)c1sc(SCCS(=O)(=O)c2ccc(C)cc2)c2c1CC(C)(C)CC2=O,normalized growth,[1],0.984
same,normalized growth,[2],1.01
same,normalized growth,[3],0.984
same,normalized growth,[4],0.98
same,normalized growth,[5],0.98
same,normalized growth,[6],0.992
same,normalized growth,[7],0.98
same,normalized growth,[8],0.969
same,normalized growth,[9],0.97
same,normalized growth,[10],0.978
same,normalized growth,[11],0.926
same,normalized growth,[12],0.935
same,normalized growth,[13],1.01
same,normalized growth,[14],0.962
same,normalized growth,[15],0.643 (active)
same,normalized growth,[16],0.914
same,normalized growth,[17],0.267 (active)
same,normalized growth,[18],0.973
same,normalized growth,[19],0.986
same,normalized growth,[20],0.97
same,normalized growth,[21],0.932
same,normalized growth,[22],0.97
same,normalized growth,[23],0.675 (active)
same,normalized growth,[24],0.947
same,normalized growth,[25],0.963
same,normalized growth,[26],0.498 (active)
same,normalized growth,[27],1.08
same,normalized growth,[28],0.987
same,normalized growth,[29],0.958
same,normalized growth,[30],0.979
same,normalized growth,[31],0.589
same,normalized growth,[32],0.982
same,normalized growth,[33],0.943
same,normalized growth,[34],0.985
same,normalized growth,[35],0.82
same,normalized growth,[36],0.995
same,normalized growth,[37],0.859
same,normalized growth,[38],0.936
same,normalized growth,[39],0.926
same,normalized growth,[40],0.98
same,normalized growth,[41],0.635 (active)
same,normalized growth,[42],0.912
same,normalized growth,[43],0.931
same,normalized growth,[44],0.828
same,normalized growth,[45],0.948
same,normalized growth,[46],0.983
same,normalized growth,[47],0.923
same,normalized growth,[48],0.964
same,normalized growth,[49],0.967
same,normalized growth,[50],0.935
same,normalized growth,[51],0.973
same,normalized growth,[52],0.962
same,normalized growth,[53],1
same,normalized growth,[54],0.967
same,normalized growth,[55],0.913
same,normalized growth,[56],0.972
same,normalized growth,[57],0.896
same,normalized growth,[58],0.941
same,normalized growth,[59],0.653 (active)
same,normalized growth,[60],0.94
same,normalized growth,[61],0.979
same,normalized growth,[62],0.818
same,normalized growth,[63],0.622 (active)
same,normalized growth,[64],0.653 (active)
same,normalized growth,[65],0.986
same,normalized growth,[66],0.956
same,normalized growth,[67],0.975
same,normalized growth,[68],0.978
same,normalized growth,[69],0.963
same,normalized growth,[70],0.991
same,normalized growth,[71],0.967
